# CHX counter: affects cycloheximide protein synthesis inhibition readout, counter-screen; cell reporter, cycloheximide protein synthesis inhibition counterscreen; max response, %; 300,000 tested, 12% active; AID 2314; in the data active = max response mostly above about 13%, no sharp cut-off; inactive = mostly below about 14%; note: read at 38.3 µM for the half of the compounds with a filed dose; 0% is about no effect
# MARV entry inh: inhibitors of Marburg virus binding or cell entry | Marburg virus pseudotyped entry inhibition, cell reporter | AID 540276 | Potency, µM (doses to about 37.8 µM), for the others: top-dose activity change, negative = inhibition, usual class: inhibitors | 300,000 tested, 1.8% active; calls by dose curve; tested in HEK293 cells; note: potency is the fitted concentration of half-maximal effect; % is set by controls: 0 for no effect and ±100 for the full control effect
# Pf growth 96h: P. falciparum growth inhibition at 96 hour, primary screen for plastid delayed-death inhibitors. P. falciparum luciferase reporter growth, 96 h. Potency, µM (highest dose often 28.7 µM), for inactives: at the top dose activity change, negative = inhibition, most hits filed as inhibitors. 320,000 tested, 6.9% active. AID 504834; note: potency is the fitted concentration of half-maximal effect; % is set by controls: 0 for no effect and ±100 for the full control effect
#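 Parasite growth measured via integrated firefly luciferase reporter in P. falciparum. Infected erythrocytes at 2% hematocrit, 0.05% parasitemia final were treated 96 hours at 37 C under 5% CO2, and luminescence was read.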
# Lassa entry inh: blocks Lassa virus binding to or entry into cells; Lassa virus pseudotype entry inhibition, cell reporter; Potency, µM (titrated, usually from 37.9 µM), for the others: at the top dose activity change, negative = inhibition, most hits filed as inhibitors; 300,000 tested, 1.2% active; AID 540256; calls by dose curve; tested in HEK293 cells; note: potency is the fitted concentration of half-maximal effect; % is set by controls: 0 for no effect and ±100 for the full control effect; nearly all actives have a fitted effect of over 50% in size
# Shiga toxin inh: Shiga toxin inhibition. 290,000 tested, 9.2% active. AID 2315. inhibition, % at 38.7 µM. Vero cells, Shiga toxin protein synthesis inhibition reporter; in the data active = inhibition mostly above about 28%, no sharp cut-off; inactive = mostly below about 43%; note: 0% is about no effect
# Pf growth 48h: inhibits P. falciparum growth in the first generation, 48 h; P. falciparum luciferase growth in erythrocytes, 48 h; 310,000 tested, 5.9% active; Potency, µM (highest dose often 28.7 µM), inactives show at the highest dose activity change, negative = inhibition, usual class: inhibitors; note: potency is the fitted concentration of half-maximal effect; % is set by controls: 0 for no effect and ±100 for the full control effect
#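 Compounds are pin-transferred into medium, infected erythrocytes (2% hematocrit, 0.1% parasitemia final) are added, and plates sit one parasite generation at 37 C in 5% CO2. Detection reagent is then added and luminescence measured.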
# * hit, by the source's call; i = inactive; u = inconclusive; x = not tested or not shown; [ ] = remark or other dose. Shown are actives, neighbours in structure and some others; about 19% of the full set was active somewhere. Unless noted, calls come from the whole dose curve; as a rule, active = well fitted inhibition curve with a large enough effect; inconclusive = small, poorly fitted or top-dose-only effect, or another doubt; inactive = no such curve, though single readings can be large or run the other way.
SMILES,CHX counter,MARV entry inh,Pf growth 96h,Lassa entry inh,Shiga toxin inh,Pf growth 48h
COc1ccccc1[C@H]1C(c2ccc(F)cc2)=NN(c2ccccc2)[C@@H]1CO,0.6,x,x,x,i,x
COc1ccc(CNS(=O)(=O)c2ccc3c(c2)CCN3C(=O)C2CC2)cc1,-2.5,0.6%,-18.3%,-16.5%,-5.6,x
O=C(CSc1nc2ccsc2c(=O)n1Cc1ccccc1Cl)NCc1ccc(F)cc1,x,13.4%[46.1 µM],x,-20.9%[46.1 µM],x,x
Cc1nn(-c2ccccc2)c(N)c1N=Nc1cccnc1,40.7*,x,120.1%,x,61.1*,81.9%
Cc1ccccc1-c1cc(C(=O)NCC2CC2)nn1CC1CC(c2cccc([N+](=O)[O-])c2)=NO1 (stereo unspecified),x,-2.8%,2.62µM*,x,x,5.22µM*
CC(=O)N(C)c1nnc(-c2ccccn2)s1,15.0*,15.7%,-17.4%,u,13.3,110.6%
OCC(O)C(O)C(O)C(O)C1NCCS1 (stereo unspecified),6.1,-4.9%,-6.0%,3.2%,-2.3,x
CCc1ccc(NC(=O)c2cnn(-c3ccccc3)c2-n2cccc2)cc1,x,u,x,-37.7%[46.1 µM],x,x
CCOC(=O)C1=C(COC(=O)Cc2ccc(Cl)cc2)NC(=O)NC1C (stereo unspecified),x,x,-14.1%,x,x,-20.4%
COc1cccc(NC(=O)COc2ccccc2C(N)=O)c1,40.1*,u,270.0%,-7.2%,59.9*,225.4%
COc1ccc(NC(=O)NCc2ccccc2F)cc1OC,-1.4,x,10.4µM*,x,-22.3,6.3%
COCCCNC(=O)c1nc2ccccc2c(=O)n1NC(=O)Nc1c(Cl)cccc1Cl,-2.4,10.9%,8.0%,7.2%,13.5,3.4%
O=C(NC(=S)N1CCOCC1)c1cn(-c2ccccc2)nc1-c1ccc(F)cc1,x,-9.5%,11.7µM*,4.8%,x,u
Cc1nc(CSc2ccc(Cl)cc2)cc(NCc2ccccc2)n1,14.2,u,-2.6%,-10.8%,22.1,x
Cc1cc(C)n(-c2ccc(C(=O)OCC(=O)NC(c3ccccc3)c3ccccc3)cc2)n1,-0.9,1.1%,-29.9%,u,-16.0,-5.2%
CCOCCCNS(=O)(=O)c1ccc(Br)cc1,-3.3,20.7%,u,8.2%,-10.4,15.0%
COC(CNS(=O)(=O)c1ccc(Cl)cc1)c1ccccc1 (stereo unspecified),-2.2,-4.4%[46.1 µM],13.1µM*,-5.2%[46.1 µM],-8.0,-11.8%
Oc1c(Cl)cc(Cl)cc1C=Nc1ccc(N2CCOCC2)cc1,-2.0,u,u,18.8%,-4.6,u
CS(=O)(=O)N(Cc1ccccc1Cl)c1ccc(C(=O)NCc2ccccn2)cc1,-6.9,23.1%,10.4µM*,-6.8%,1.1,u
COc1cc(C(C(=O)NCc2ccccc2)N(C(=O)c2snc(C(N)=O)c2N)C2CCCC2)cc(OC)c1OC (stereo unspecified),-5.8,u,4.65µM*,2.1%[46.1 µM],-2.9,13.1µM*
CC(=O)Nc1nonc1-c1nnc(SCc2ccccc2Cl)n1C,x,9.9%[46.1 µM],x,-2.8%[46.1 µM],x,x
O=C1CCC(c2ccc3c(c2)CCC3)=NN1,-4.0,x,21.2%,x,26.0,44.7%
Oc1cccc2cccnc12,-2.8,x,u,x,1.7,u
CCOc1ccc(NC(=O)c2cc(OC)nc3ccccc23)cc1,-1.2,-23.1%[46.1 µM],-26.0%,u,1.8,21.4%[0.00184 µM]
O=S(=O)(c1ccc2ccccc2c1)N1CCN(C(=S)Nc2ccc(F)c(Cl)c2)CC1,-1.6,u,0.329µM*,u,14.3,1.04µM*
SMILES,CHX counter,MARV entry inh,Pf growth 96h,Lassa entry inh,Shiga toxin inh,Pf growth 48h
COc1ccc(-c2c(C3C4C=CCCC4(C)C(=O)N3Cc3ccccc3)ccc3ccccc23)cc1OC (stereo unspecified),8.8,x,x,x,10.0,x
CN(/N=C/c1cc([N+](=O)[O-])ccc1O)c1ccccc1,21.9*,u,u,14.6%,17.0,33.7%
CCc1ccc(OCC(=O)NNC(=O)Cc2ccc(S(=O)(=O)N3CCOCC3)s2)cc1,x,-6.8%,-17.6%,6.0%,x,u
CC(=O)N1c2ccc(S(=O)(=O)N3CCC(C(=O)NCc4ccc(Cl)cc4)CC3)cc2CC1C (stereo unspecified),-6.5,-6.3%[46.1 µM],-24.4%,u,10.9,9.28µM*
Cc1cc(NC(=O)CCC(=O)N(CC2CCCO2)C(C(=O)NC2CCCC2)c2ccccc2C)no1 (stereo unspecified),x,-9.7%[46.1 µM],x,21.0%,x,x
COc1ccc(-n2c(SCC(=O)Nc3ccccc3)nnc2-c2ccc(NS(=O)(=O)c3ccc(C)cc3)cc2)cc1,-0.8,u,3.29µM*,u,50.5,x
O=C(CCNC(=O)c1ccco1)Nc1ccccc1OC(F)F,1.9,-2.4%[46.1 µM],23.2%,4.7%[46.1 µM],-9.1,0.0%
Cc1nc2c(sc3nc4c(cc32)COC(C)(C)C4)c(=O)o1,5.2,-0.8%,u,1.8%,-3.1,u
CC(C)(C)SCCNC(=O)/C=C/c1ccc(F)cc1,50.8*,u,-4.7%,10.1%,114.5*,u
Clc1cccc(-c2noc3ncnc(Nc4ccc5c(c4)OCO5)c23)c1,-1.5,x,u,x,4.6,u
Cn1c(=O)c2c(nc(CN3CCc4ccccc4C3)n2Cc2ccc(F)cc2)n(C)c1=O,x,u,x,-19.2%,x,x
CC(C)(C)NC(=S)N1CCC(C(=O)c2ccc(Cl)cc2)CC1,1.4,u,3.29µM*,20.0%,x,-13.9%
O=S1(=O)N=C(N=Nc2c(O)[nH]c3ccccc23)c2ccccc21,6.9,x,7.0%,x,13.6,-13.7%
Cc1cccc(Nc2nc(NCc3ccco3)c3ccccc3n2)c1,11.1*,u,u,5.8µM*,23.3,0.657µM*
O=C(N/N=C\c1ccc[nH]1)c1cncc(Br)c1,1.2,x,18.0%,x,-2.2,37.7%
CSc1ccccc1N=Cc1nc(-c2ccccc2)oc1O,36.6*,17.5%,-17.6%,0.4%,94.0*,5.9%
Cc1ccc(-n2ncc3c(SCc4ccccc4)ncnc32)cc1,19.9*,u,163.5%,18.6%,20.2,194.8%
CC(=O)N1CCC2(CC1)C/C(=N\NC(=S)Nc1ccccc1F)c1cc(O)ccc1O2,7.9,u,23.1%,u,2.8,-18.9%
Cc1ccc(C(=O)Nc2nc(-c3ccccn3)cs2)s1,x,x,u,x,x,0.415µM*
NC(=O)c1c(NC(=O)COC(=O)CSc2nnc(-c3ccc(Cl)cc3)o2)sc2c1CCC2,-2.2,-6.4%,115.1%,-0.8%,-44.0,-5.6%
CC(C)c1onc(C(=O)Nc2cccc(Cl)c2)c1[N+](=O)[O-],25.3*,x,-0.7%,x,34.9,u
COc1nc(NCC(C)C)nc(Oc2ccc(OCc3ccccc3)nn2)n1,0.8,4.2%[46.1 µM],2.6%,12.7%,-5.9,0.37µM*
COc1cccc(CC(=O)Nc2ccc(-c3nc4ccccc4s3)cc2Cl)c1,x,x,x,9.9%[46.1 µM],x,x
CCOc1ccc(C(C)NC(=O)c2ccccc2OCc2c(C)noc2C)cc1OCC (stereo unspecified),-1.5,u,6.57µM*,u,16.3,u
COC(=O)c1ccc(CSCc2ccc(C#N)cc2)cc1,43.0*,x,12.1%,x,75.0*,5.4%
COC(=O)C(NC(=O)COc1ccccc1)(Nc1nc2c(s1)CCCC2)C(F)(F)F (stereo unspecified),11.9,-4.2%,10.4µM*,0.0%,11.6,u
O=[N+]([O-])c1ccc(O)c(N=Cc2sc3ccccc3c2O)c1,60.0*,u,u,u,60.7*,u
O=C(O)c1cccnc1Nc1cccc(C(F)(F)F)c1,0.7,u,-4.5%,u,10.6,-25.5%
Cc1ccc(N2C(=O)c3n[nH]c(C)c3C2c2ccco2)cc1 (stereo unspecified),37.0*,7.7%,-8.0%,12.5%,72.5*,41.7%

# Screening results: PubChem, National Center for Advancing Translational Sciences (NCATS)
